Source: PubChem BioAssay AID504810 (National Center for Advancing Translational Sciences (NCATS), 2011)
Hit rate of the full screen: of about 330,000 compounds, about 670 (0.2%) were called active.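 Rule for the calls: active = activity change below a set negative limit, meaning inhibition stronger than a set level (cut at about -70% in these data); inconclusive = activity change between two set negative limits; inactive = the rest.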 The entries come from a sample that favours actives as a whole.

The molecules below were run against Thyrotropin receptor (Homo sapiens) (UniProt P16473) (assay: Antagonists of the Thyroid Stimulating Hormone Receptor: HTS campaign). Details: TSHR-expressing cells, TSH-stimulated cAMP HTRF, 2 h; at 11.5 µM; hits give low values.
Procedure, shortened: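 Cell-based HTRF cAMP assay; TSHR cells + compound, TSH EC80 (4nM final), 2 h, 37 deg C. Lysis with anti-cAMP cryptate and cAMP-d2, 30 min RT, read 665/620 nm.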
% is set by controls: 0 for no effect and ±100 for the full control effect.

Chain of Thyrotropin receptor (Homo sapiens) (P16473 whole entry, looked up): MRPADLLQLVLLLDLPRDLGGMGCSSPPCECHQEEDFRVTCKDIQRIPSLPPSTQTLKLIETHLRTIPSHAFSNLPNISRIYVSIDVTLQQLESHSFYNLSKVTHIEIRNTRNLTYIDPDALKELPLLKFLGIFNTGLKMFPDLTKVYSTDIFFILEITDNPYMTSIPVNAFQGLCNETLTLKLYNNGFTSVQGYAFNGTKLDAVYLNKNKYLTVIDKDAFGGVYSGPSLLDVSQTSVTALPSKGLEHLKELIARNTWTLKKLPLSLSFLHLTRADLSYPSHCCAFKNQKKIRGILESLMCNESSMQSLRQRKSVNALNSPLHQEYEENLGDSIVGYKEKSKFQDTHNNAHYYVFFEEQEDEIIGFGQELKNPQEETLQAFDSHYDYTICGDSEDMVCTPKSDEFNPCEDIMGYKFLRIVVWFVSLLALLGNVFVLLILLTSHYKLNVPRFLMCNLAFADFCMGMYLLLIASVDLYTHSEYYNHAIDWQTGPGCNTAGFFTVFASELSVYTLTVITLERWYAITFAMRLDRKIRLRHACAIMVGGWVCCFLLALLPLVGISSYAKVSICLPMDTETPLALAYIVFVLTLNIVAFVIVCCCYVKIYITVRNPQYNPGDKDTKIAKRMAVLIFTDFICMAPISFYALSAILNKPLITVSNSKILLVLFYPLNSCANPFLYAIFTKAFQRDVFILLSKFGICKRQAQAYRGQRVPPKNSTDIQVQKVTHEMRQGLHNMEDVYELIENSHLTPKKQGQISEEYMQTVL

Row | Compound | activity change, negative = inhibition
1 | COc1cccc(NC(=O)C2CCCN(c3ncnc4c3nc3n4CCCCC3)C2)c1 (configuration not stated) | -12.1% (inactive)
2 | N#Cc1c(Cl)nc(-c2cccnc2)nc1-c1ccccc1 | 3.65% (inactive)
3 | COc1ccc(C(=O)NCC2CCCN2S(=O)(=O)c2cccs2)cc1OC (configuration not stated) | 4.47% (inactive)
4 | CC[C@]12c3[nH]c4ccc(Cl)cc4c3CCN1C(=O)[C@@H](CC(=O)NCCCOC)C[C@@H]2C(=O)N1CCN(C(=O)C2CC2)CC1 | 11.4% (inactive)
5 | CCCCCCCCc1c(O)nc(-n2[nH]c(C)c(CCO)c2=O)[nH]c1=O | 7.75% (inactive)
6 | COC(=O)c1cc(=O)n(-c2c(Cl)cc(C(F)(F)F)cc2Cl)[nH]1 | -90% (active)
7 | CCC(C)NC(=O)C1CCC(=O)N1Cc1ccc(C)cc1 (configuration not stated) | 1.98% (inactive)
8 | CCOC(=O)[C@H]1[C@H]2COc3ccc(C)cc3[C@@H]2N2C(=O)CN(Cc3ccc(F)cc3)C(=O)[C@@]12C | -7.74% (inactive)
9 | COc1ccc(S(=O)(=O)NC2(C(F)(F)F)N=C3SCCN3C2=O)cc1 (configuration not stated) | 17.4% (inactive)
10 | O=c1ccc(-c2ccc(S(=O)(=O)Nc3ccccc3)o2)n[nH]1 | 14.7% (inactive)
11 | Cc1ccnc(NS(=O)(=O)c2ccc(NC(=O)c3oc4ccc(F)cc4c3C)cc2)n1 | 4.87% (inactive)
12 | NC(=O)c1ccc(Nc2ccc3nonc3c2[N+](=O)[O-])cc1 | 27.6% (inactive)
13 | CSc1cccc(NC(=O)CN2C(=O)COc3ccc(S(=O)(=O)N4CCOCC4)cc32)c1 | -134% (active)
14 | COc1ccc(NC(=O)CN2C(=O)COc3ccc(S(=O)(=O)N4CCOCC4)cc32)cc1 | -2.02% (inactive)
15 | Cc1ccc(S(=O)(=O)N2[C@@H](c3ccc(Br)cc3)C(C(=O)O)=C[C@H]2CC2CCCC2)cc1 | -5.29% (inactive)
16 | CC(C)Cn1c(=O)c2ccccc2n2c(CCC(=O)NCc3ccccn3)nnc12 | 3.77% (inactive)
17 | O=[N+]([O-])c1cc(Br)c(O)c(/C=N/Nc2nc3ccccc3s2)c1 | -87.3% (active)
18 | COc1ccc(N(CC(=O)NCc2ccc(F)cc2)C(=O)CCC(=O)Nc2nccs2)cc1 | -77.8% (active)
19 | CCOC(=O)c1ccc(NC(=O)c2nc[nH]c2C(=O)N[C@@H](CCCCNC(=O)OC(C)(C)C)C(=O)OC(C)(C)C)cc1 | -6.71% (inactive)

Row | Compound | activity change, negative = inhibition
20 | CCN(CC(=O)Nc1ccc(NC(C)=O)cc1)C(=O)C1CC(=O)N(Cc2ccc(C)cc2)C1 (configuration not stated) | 0.752% (inactive)
21 | CCOC(=O)C1(CC2CCCCO2)CCN(Cc2nc(-c3cccs3)oc2C)CC1 (configuration not stated) | -7.01% (inactive)
22 | CC1(C)NC(=O)N(CC(=O)N2CCN(S(=O)(=O)c3ccccc3F)CC2)C1=O | 1.38% (inactive)
23 | Cc1cc(=O)oc2c(C)c(OC(C)C(=O)NC3CCN(Cc4ccccc4)CC3)ccc12 (configuration not stated) | -2.61% (inactive)
24 | COc1cc(/C=C(/NC(=O)c2ccc(Cl)cc2Cl)C(=O)O)cc(OC)c1OC | -0.961% (inactive)
25 | NC(=O)C1(N2CCCCC2)CCN(C(=S)Nc2ccc(Cl)cc2)CC1 | 25.4% (inactive)
26 | Cc1ccc(SCC(=O)c2cc(C)c(OC(=S)N(C)C)c(C)c2)cc1 | -25% (inactive)
27 | CCc1ccccc1NC(=O)CN(C)C(=O)COc1ccc(C)nc1[N+](=O)[O-] | 4.86% (inactive)
28 | CCOC(=O)C1(Cc2ccccc2C)CCCN(C(=O)CN2C(=O)CSC2=O)C1 (configuration not stated) | 28.6% (inactive)
29 | Cc1ccnc(NS(=O)(=O)c2ccc(NC(=O)c3oc4ccccc4c3C)cc2)n1 | -4.53% (inactive)
30 | CCOc1ccc(/C=N/OCC(=O)NCc2cccs2)cc1 | -4.83% (inactive)
31 | CS(=O)(=O)N(CC(=O)N/N=C/c1ccccn1)c1ccc(Oc2ccccc2)cc1 | -9.31% (inactive)
32 | Cc1ccsc1C(=O)OCC(=O)Nc1cccc(F)c1 | -3.82% (inactive)
33 | CN(c1ccccc1)S(=O)(=O)c1cc(C(=O)OCC(=O)N2CCN(C(=O)c3ccco3)CC2)ccc1Cl | -10.1% (inactive)
34 | CC1(C)CC(CCC(=O)Nc2ccccc2Cl)C(=O)O1 (configuration not stated) | 13.5% (inactive)
35 | COc1cccc(CNC(=O)c2nnn(CC(=O)Nc3cc(C)ccc3C)c2N)c1 | 4.35% (inactive)
36 | CS(=O)(=O)N(CC(=O)Nc1ccc(Cl)c(Cl)c1)C1CCCCC1 | 15.8% (inactive)
37 | Cc1ccccc1NC(=O)CSc1nc2ccc(Nc3nc(N4CCOCC4)nc(N4CCOCC4)n3)cc2s1 | -6.48% (inactive)
38 | Cc1sc2ncn(CC(=O)NCCCC(=O)N3CCN(c4ccccc4F)CC3)c(=O)c2c1C | 3.65% (inactive)

Row | Compound | activity change, negative = inhibition
39 | CC(NC(=O)Cn1cc(C(F)(F)F)cc(Cl)c1=O)c1ccccc1 (configuration not stated) | 7.91% (inactive)
40 | Cc1cc(CNC(=O)c2cccc([N+](=O)[O-])c2)c2ccccc2n1 | -9.8% (inactive)
41 | O=C(CCN1C(=O)C2C3CCC(C3)C2C1=O)Nc1ccc(Cl)cc1Cl (configuration not stated) | 1.9% (inactive)
42 | Cn1nccc1C(=O)NC1CCCc2c1cnn2-c1ccccc1F (configuration not stated) | -36.6% (inactive)
43 | OCC(O)CN(c1ccccc1)c1ccccc1 (configuration not stated) | 3.75% (inactive)
44 | O=C(NNC(=O)c1cc(-c2ccccc2Cl)nc2ccccc12)c1csc(N2CCOCC2)n1 | 0.138% (inactive)
45 | Cc1c(NC(=O)Nc2ccccc2Cl)sc(=S)n1C | 46.2% (inactive)
46 | CC(=O)Oc1ccccc1C(=O)Nc1ncc([N+](=O)[O-])s1 | -80.5% (active)
47 | CCCN(c1ccc(C(C)C)cc1)S(=O)(=O)c1c(C)[nH]c(=O)[nH]c1=O | -12.7% (inactive)
48 | Cc1ccc(C)c(N(CC(=O)NCc2ccco2)C(=O)CCC(=O)Nc2ccccn2)c1 | 0.465% (inactive)
49 | CN(c1ccccc1)S(=O)(=O)c1cc(C(=O)Nc2nc3ccccc3[nH]2)ccc1Cl | -76.7% (active)
50 | COc1ccc(CCNC2=CC(=O)CC(C)(C)C2)cc1 | -4.33% (inactive)
51 | CC(NC(=O)c1cc(=O)[nH]c2ccccc12)c1ccc(F)cc1F (configuration not stated) | -93% (active)
52 | Cc1cc(C(=O)N/N=C/c2cc([N+](=O)[O-])cc(C)c2O)n[nH]1 | 13.9% (inactive)
53 | Cc1cccc(C(=O)NNC(=O)CSc2nnc(C(C)C)n2C)c1 | 2.38% (inactive)
54 | CC1(C)O[C@@H]2[C@H](O1)[C@@H](CO)O[C@H]2n1c(N2CCCCC2)nc2c(N)ncnc21 | -5.04% (inactive)
55 | COC(=O)c1ccc(COC(=O)c2c(C)nn(Cc3ccccc3Cl)c2Cl)o1 | -21.4% (inactive)
56 | Cc1sc2ncn(CC(=O)NCCCC(=O)N(C)Cc3ccccc3)c(=O)c2c1C | 3.25% (inactive)
57 | Cc1ccc(S(=O)(=O)N(C)c2ccc(OCC(=O)NC3=NCCS3)cc2)cc1 | 26.8% (inactive)
